The values below come from PubChem BioAssay (EPA / NIEHS).

Where “and” joins values, the source holds several entries; their conditions need not be identical. Equal values may be shown once. More than one record can exist for a structure, and the calls need not agree. Calls of active or inactive are those of the source. Rule for the calls: active = hit-call score of the fitted dose curve at least 0.9, where 1 is the maximum; inactive = score below 0.9.

The term AC50 denotes the concentration at which the activity in the assay is half-maximal.

The first test in a line: CCTE_Shafer_MEA_dev_network_spike_duration_std: CCTE's Neural Network Formation Assay for Standard Deviation of Network Spike Duration, Shafer Lab (AID 2284052).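 Note: hits are decreases in network spike duration SD versus DMSO vehicle.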 The method, then:
CCTE_Shafer_MEA_dev assay is conducted using Axion Biosystems 48 well microelectrode array (MEA) plates and Maestro recording system. Each well of the MEA plate contains a grid of 16 microelectrodes embedded in the culture surface. Electrically active cells, such as neurons, can be cultured over the electrodes, and electrical activity in these cells can be recorded extracellularly. The spontaneous firing of neurons is captured from each electrode on a microsecond timescale providing both temporally and spatially precise data. […] The CCTE_Shafer_MEA_dev assay uses primary cultures of rat cortical neurons. Recordings are made on days post-plating 5, 7, 9 and 12. As these cultures mature over time, neural networks develop functional activity and form cohesive networks in which electrical activity can be highly coordinated. CCTE_Shafer_MEA_dev_network_spike_duration_std is 1 of 19 assay components of the CCTE_Shafer_MEA_dev assay. It measures the standard deviation of the duration of network spikes (temporally-clustered groups of action potential firing across multiple electrodes) during a recording in a microelectrode array (MEA) using Axion Biosystems Maestro 768 channel amplifier with the AxIS adaptive spike detector. To collapse across multiple recordings made on days post-plating 5, 7, 9 and 12, the trapezoidal area-under-the-curve of the component is calculated.Data from the assay component CCTE_Shafer_MEA_dev_network_spike_duration_std was analyzed into 1 assay endpoint. This assay endpoint, CCTE_Shafer_MEA_dev_network_spike_duration_std, was analyzed in the negative analysis fitting direction relative to DMSO as the negative control and baseline of activity. Using a type of functional reporter, gain or loss-of-signal activity can be used to understand electrical activity.
On the day prior to culture, each well was coated thoroughly with 150 uL of 0.05% polyethyleneimine (PEI, Sigma Cat P3143) in 50 mM HEPES (Sigma Cat H7523) at a pH of 8. The plate was incubated at 37C for one hour. PEI was rinsed out with 500 uL of sterile water three times. Plates were stored at 4C until the day of culture. This culture was plated at a seeding density of 1.5 x 10^5 cells/well on a 48-well MEA plate, prepared as described above. Cells were administered via a 25 uL media/laminin ([…]; Sigma Cat L2020-1MG) drop directly onto the microelectrode array, as adding the cells with the laminin results in better attachment than pre-coating with laminin. After 2 hours, an additional 475 uL of cortical media was added and the cells returned to the incubator. Exposure starts at day 0 of plating and is continued over twelve days of network development until the experiment is terminated. Cells are fed with fresh medium on DIV 5 and 9, following the recordings on those days. The entire volume of media in the well is exchanged and any vehicle or compound treatment is renewed. Complete details are found in OP-NHEERL/ISTD/SBB/TJS/2015-03-r0 (available on request, email shafer.tim@epa.gov). Measurement of the electrical activity is non-invasive, and recordings can be made from the same plate over multiple different days of the culture. In cortical neurons, this allows for the measurement of extracellular action potentials over the period during which networks form in the MEA plate.
For the compound `C[N+](C)(C)CCCNS(=O)(=O)C(F)(F)C(F)(F)C(F)(F)C(F)(F)C(F)(F)C(F)(F)C(F)(F)C(F)(F)F`, the outcome was inactive.
Same read-out and setting: under `Cc1noc(NS(=O)(=O)c2ccc(N)cc2)c1C` stands “inactive”; under `Cc1c(C(=O)c2c[nH]n(C)c2=O)ccc(S(C)(=O)=O)c1C1=NOCC1`, “inactive”.

Another test is described as follows: CCTE_Shafer_MEA_dev_per_network_spike_spike_number_mean: CCTE's Neural Network Formation Assay for Mean Number of Spikes in a Network Spike, Shafer Lab (AID 2284053).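 For AC50: fitted as decrease in spikes per network spike relative to DMSO.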 An outline of the steps: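 Rat cortical primary cultures on 48-well MEA; compound from day 0, re-dosed with full media change DIV 5, 9. Recorded DIV 5, 7, 9, 12; spikes in 0.05 s window at network-spike peak ÷ total network spikes; AUC; loss vs DMSO.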
On to `C[N+](C)(C)CCCNS(=O)(=O)C(F)(F)C(F)(F)C(F)(F)C(F)(F)C(F)(F)C(F)(F)C(F)(F)C(F)(F)F`, for which the AC50 is 901 nM (active) and 1.36 µM (active).
Consider `Cc1noc(NS(=O)(=O)c2ccc(N)cc2)c1C`, for which the compound was classed as inactive.
On the same count and under the same terms, under `Cc1c(C(=O)c2c[nH]n(C)c2=O)ccc(S(C)(=O)=O)c1C1=NOCC1` stands “inactive”.

Another test in a line: CCTE_Shafer_MEA_dev_per_network_spike_spike_percent: CCTE's Neural Network Formation Assay for Percent of Spikes in a Network Spike, Shafer Lab (AID 2284054). A digest of the protocol: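 Rat primary cortical cultures, 1.5 x 10^5 cells/well on MEA. Continuous compound exposure d0–12, medium/compound renewed DIV 5, 9. Network-spike spike % (0.05 s peak window), AUC over 4 recordings, DMSO baseline.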
For the compound `C[N+](C)(C)CCCNS(=O)(=O)C(F)(F)C(F)(F)C(F)(F)C(F)(F)C(F)(F)C(F)(F)C(F)(F)C(F)(F)F`, the AC50 is 2.55 µM (active) and the call was inactive.
Consider `Cc1noc(NS(=O)(=O)c2ccc(N)cc2)c1C`, for which the result was inactive.
For the compound `Cc1c(C(=O)c2c[nH]n(C)c2=O)ccc(S(C)(=O)=O)c1C1=NOCC1`, the compound was classed as inactive.
